Drawing on PubChem BioAssay AID686940 (The Scripps Research Institute Molecular Screening Center, 2013), this text covers inhibition for 57 molecules.

The whole screen tested about 370,000 compounds, of which about 2,600 (0.7%) were called active.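 Rule for the calls: active = inhibition above a per-plate cutoff, mean inhibition of test wells between control levels plus 3 SD (cut at about 38% in these data); inactive = the rest.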 Shown is part of a subset that was picked to be rich in actives.

For this assay, the target named is COUP transcription factor 2 (Homo sapiens) (UniProt P24468). Description: NR2F2 transcriptional activity inhibitors, primary screen, cell-based, luciferase reporter, HEK293T, luminescence (AID 686940).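 Note: cells cotransfected with COUP-TFII expression vector driving the NGFI-A reporter; 0% = median of COUP-TF2 test wells and 100% = reporter-only cells.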 The note with it: HEK293T NGFI-A luciferase reporter, at 8.6 µM, active compounds read high. In general terms: In a reporter assay the amount or activity of a reporter protein is the signal.
Sequence of COUP transcription factor 2 (Homo sapiens) (P24468 whole entry, looked up): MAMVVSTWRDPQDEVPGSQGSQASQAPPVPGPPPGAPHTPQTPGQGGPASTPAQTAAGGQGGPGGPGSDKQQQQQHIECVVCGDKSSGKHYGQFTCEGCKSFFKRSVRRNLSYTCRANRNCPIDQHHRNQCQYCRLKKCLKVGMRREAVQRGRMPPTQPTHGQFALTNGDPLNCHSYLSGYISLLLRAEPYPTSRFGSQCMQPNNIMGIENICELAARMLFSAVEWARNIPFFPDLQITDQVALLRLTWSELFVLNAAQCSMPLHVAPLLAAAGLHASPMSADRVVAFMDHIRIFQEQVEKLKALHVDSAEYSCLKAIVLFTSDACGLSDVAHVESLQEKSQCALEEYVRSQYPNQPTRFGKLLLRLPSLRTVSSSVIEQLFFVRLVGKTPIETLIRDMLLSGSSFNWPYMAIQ
A word on the inhibition: it is the drop in the measured response relative to a control, in per cent. For `COC(=O)[C@]12C[C@H](CC(=O)NCc3cccc4ccccc34)C(=O)N(CCc3ccc(OC)c(OC)c3)C1=C[C@H](C1CCCC1)O[C@@H]2C`, the inhibition was 13.6% (inactive).
The value for `COc1ccc(-c2cc(-c3nnc(SCc4ccc([N+](=O)[O-])cc4)n3N)[nH]n2)cc1` was 11.7% (inactive).
Regarding `C=CCN(C(=O)[C@@H](CCCC)[C@@H](O)c1ccc(Cl)cc1)c1ccccc1`, the inhibition was -5.06% (inactive).
`COC(=O)c1cc(S(=O)(=O)N2CCN(c3ccccc3C)CC2)cn1C`: the inhibition was 10.7% (inactive).
The value for `CC[C@@H](CCC(=O)N(c1ccccc1)c1ccccc1)C1CC1` was 15.5% (inactive); that for `CCCS(=O)(=O)N1CCC(CCOc2ccccc2)(C(=O)OCC)CC1` was 12% (inactive).
As to `CCc1cc2c(NC(Cc3ccccc3)C(=O)O)ncnc2s1` (configuration not stated), the inhibition is -1.84% (inactive).
In the case of `Cn1c(CNC(=O)c2ccco2)nnc1SCC(=O)N1CCN(c2ccccc2)CC1`, the inhibition is -5.83% (inactive).
Consider `CCc1cc(-c2nnn(CCC3COCCO3)c2CC)ccc1-c1cn(Cc2ccc3ccccc3c2)nn1` (configuration not stated), for which the inhibition is 57.9% (active).
As for `CC(=O)N1CCCN(C2=Nc3ccccc3Sc3ccccc32)CC1`, the inhibition was -4.52% (inactive).
With `COc1ccccc1C(=O)NC1CCCCN(C(C)C)C1=O` (configuration not stated), the inhibition is 2.43% (inactive).
For `COc1ccc(C(=O)CSc2nnc(-c3cnccn3)n2-c2ccc(C)cc2)cc1`, the inhibition was 3.51% (inactive).
The value for `COc1ccc(CNc2ncnc3ccccc23)cc1` was 56.7% (active).
The result for `O=C1NC[C@H](CCCCN2C[C@H](Cc3ccccc3)N(Cc3ccccc3)C(=O)C2=O)N(CCc2ccc(O)cc2)C1=O` reads -7.95% (inactive).
Regarding `O=C(C1CCN(S(=O)(=O)c2ccccc2)CC1)N1CCN(C2CCCCC2)CC1`, the inhibition was -29.2% (inactive).
Consider `CN(C)S(=O)(=O)c1cccc(C(=O)N/N=C\c2ccco2)c1`, for which the inhibition is 2.18% (inactive).
Regarding `C=CCSc1nsc(NC(=O)Nc2cccc(C(C)=O)c2)n1`, the inhibition is 38.1% (active).
For `COc1ccc(-n2c(COc3ccc(C)cc3)nnc2SCC(=O)Nc2ccc(Oc3ccccc3)cc2)cc1`, the inhibition is 9.67% (inactive).
Regarding `CN1CCN(c2ccc(NC(=O)c3ccc4c(c3)OCCO4)cc2Cl)CC1`, the inhibition was -69.1% (inactive).
The value for `Cc1cc(C)n2ncc(C(=O)Nc3ccc4c(c3)OCCO4)c2n1` was -31.2% (inactive).
With `O=C(c1ccccc1)c1ccc(-c2ccccc2C(=O)NC2CCCCN(Cc3ccc(Cl)cc3)C2=O)cc1` (configuration not stated), the inhibition is -10.4% (inactive).
Regarding `COC(=O)[C@]1(C#N)CC(=O)N(CC2CCCCC2)[C@@H]1c1ccccc1`, the inhibition is -5.14% (inactive).
The result for `CN(C)CC(=O)N[C@@H]1C[C@@H]2O[C@H](CO)CC[C@@H]2O[C@@H]1CCc1ccc(C#Cc2ccccc2)cc1` reads 27.3% (inactive); that for `Cc1nc(C(=O)Nc2ccc(Cl)cc2)sc1C1(C)CC(c2ccccc2)=NO1` (configuration not stated), 5.05% (inactive); that for `Cc1ccc(NC(=O)c2ccc(CSc3ncnc4nc[nH]c34)cc2)c(C)c1`, -6.98% (inactive).
For the molecule `COc1ccc(S(=O)(=O)Nc2ccc3oc(C)c(C(C)=O)c3c2)cc1`, the inhibition was 42.4% (active).
Take `Fc1ccc(-c2csc(-c3ccc(C4SCCS4)cc3)n2)cc1F`: the inhibition was 3.02% (inactive).
The value for `CC(=O)Nc1ccc(S(=O)(=O)N2CCC(C(=O)NC3CC3)CC2)cc1` was -8.71% (inactive).
For `COc1ccc(-c2nnc(SCC(=O)c3ccc4c(c3)OCCO4)o2)cc1`, the inhibition was 17.8% (inactive).
The result for `OC[C@@H]1CN(Cc2ccc(-c3ccccc3)cc2)C[C@H](n2cnc3c(NC4CCCC4)ncnc32)O1` reads 73.9% (active); that for `C=CCN(C)CC#Cc1ccccc1`, 17.2% (inactive).
With `Cc1c(C(C)c2ccccc2O)[nH]c2ccccc12` (configuration not stated), the inhibition was 13.6% (inactive).
The value for `CC(=O)Nc1ccc(C(=O)Nc2cccc(S(=O)(=O)NC3=NCCC3)c2)cc1` was -6.18% (inactive); that for `CN(Cc1cccnc1)C(=O)c1cc(COc2ccc3ncccc3c2)on1` was 64.7% (active); that for `Cc1cc2nnc(SCC(=O)N3CCN(c4ccccc4)CC3)n2c(N)n1` was 8.19% (inactive).
The value for `COc1ccc2c(C(C)c3ccc(N)cc3)cn(C)c2c1` (configuration not stated) was -15.8% (inactive); that for `CCc1cc2c(NC3CCCC3)ncnc2s1` was 39.9% (active); that for `S=c1c2[nH]cnc2ncn1CCSc1ncnc2nc[nH]c12` was 3.01% (inactive).
On to `CCc1ccc(-c2nn(-c3ccccc3)cc2CSC(=N)N)cc1`, for which the inhibition was -5% (inactive).
The result for `CSc1nccc(NC(=O)c2ccc(C(C)(C)C)cc2)n1` reads 64.5% (active).
The value for `CCc1ccc(-c2nc(SCC(=O)NC3CCCC3)n[nH]2)cc1` was 53.3% (active); that for `Cc1ccc(-c2nnc(SCC(=O)Nc3ccc(Oc4ccccc4)cc3)n2Cc2ccco2)cc1` was 13.6% (inactive).
As to `Fc1ccc2[nH]c3c(N4CCSCC4)ncnc3c2c1`, the inhibition is 45.2% (active).
In the case of `O=C(c1cccc(C(F)(F)F)c1)N1CC[C@H]2[C@H](CCCN2Cc2cc(F)cc(F)c2)C1`, the inhibition is 2.53% (inactive).
Turning to `COc1ccc(C(=O)OCCN(C)C2CN(Cc3cn(Cc4cccc(C)c4)nn3)S(=O)(=O)C2)cc1OC` (configuration not stated), the inhibition was -14.5% (inactive).
In the case of `C=CCN1C(C(=O)OC)CN(Cc2cn(Cc3ccccc3)nn2)CCS1(=O)=O` (configuration not stated), the inhibition is -8.52% (inactive).
For the molecule `CCC[C@H]1C(=O)CC[C@@]23CCCN2C(=O)CCC[C@@H]13`, the inhibition was -13.2% (inactive).
On to `CCOC(=O)[C@]12CCCCC/C=C\1N(Cc1ccc(OC)cc1)C(=O)[C@H]2CC(=O)NCc1ccc(C)o1`, for which the inhibition is -9.71% (inactive).
With `Cc1ccc(S(=O)(=O)NCc2nc3ccccc3c(=O)n2N)cc1`, the inhibition was 0.39% (inactive).
The result for `COC(=O)C1CN(CCc2ccccc2)CCS(=O)(=O)N1Cc1ccc(F)cc1` (configuration not stated) reads 3.48% (inactive); that for `Cc1sc2nc(SCC(=O)c3ccc(O)c(O)c3)n(Cc3ccco3)c(=O)c2c1C`, 7.6% (inactive).
`CN(C(=O)c1cccc(NC(=O)Cc2cccc([N+](=O)[O-])c2)c1)C1CCCCC1`: the inhibition was 38.2% (active).
As for `Cc1ccc(-n2c(SCC(=O)Nc3ccc(S(=O)(=O)Nc4nccs4)cc3)nnc2-c2ccccn2)cc1`, the inhibition is -5.91% (inactive).
`COC(=O)[C@]12C[C@H](CC(=O)N3CCN(C(=O)C4CC4)CC3)C(=O)N(CCC3=CCCCC3)C1=C[C@H](C(C)C)O[C@@H]2C1CC1`: the inhibition was 5.77% (inactive).
On to `Cc1ccc(NC(=O)CN(C)Cc2ccc(F)cc2)c([N+](=O)[O-])c1`, for which the inhibition was -11.4% (inactive).
As to `O=C(Cc1cccs1)Nc1ccc([N+](=O)[O-])cc1`, the inhibition is 1.87% (inactive).
On to `Cn1c(Cc2cccc3ccccc23)nnc1SCC(=O)N1CCN(c2cccc(Cl)c2)CC1`, for which the inhibition is 42.6% (active).
